Data as given in PubChem BioAssay (Tox21).
Results filed as inconclusive are left out. Activity calls are given as the source filed them. Unless noted, calls come from the whole dose curve; as a rule, active = well fitted curve in the direction sought with a large enough effect in the repeat runs; inconclusive = weak or mixed curves; inactive = no such curve, though single readings can be large; an effect the other way counts as inactive or inconclusive.

Tests used:
[1] = qHTS assay to identify small molecule agonists of the TGF-beta/Smad signaling pathway (AID 1346859; active = well fitted activation curve with a large enough effect in the signal ratio in the repeat runs, not every such curve was filed as active; the % refers to the signal ratio; note: series mostly up to about 77 µM)
In short: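 Smad-responsive beta-lactamase reporter cells (HEK 293T) received compounds from DMSO stocks after overnight attachment, were incubated 5 hr, then treated 2 hr with FRET substrate before dual-emission fluorescence measurement (405 nm excitation).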

[2] = target: Thyrotropin-releasing hormone receptor (Homo sapiens) (UniProt P34981); assay: qHTS assay to identify small molecule antagonists of the thyrotropin-releasing hormone receptor (TRHR) signaling pathway (AID 1346877; active = well fitted inhibition curve with a large enough effect in the repeat runs, not every such curve was filed as active; note: series mostly up to about 51 µM)
Chain of Thyrotropin-releasing hormone receptor (Homo sapiens) (P34981 whole entry, looked up): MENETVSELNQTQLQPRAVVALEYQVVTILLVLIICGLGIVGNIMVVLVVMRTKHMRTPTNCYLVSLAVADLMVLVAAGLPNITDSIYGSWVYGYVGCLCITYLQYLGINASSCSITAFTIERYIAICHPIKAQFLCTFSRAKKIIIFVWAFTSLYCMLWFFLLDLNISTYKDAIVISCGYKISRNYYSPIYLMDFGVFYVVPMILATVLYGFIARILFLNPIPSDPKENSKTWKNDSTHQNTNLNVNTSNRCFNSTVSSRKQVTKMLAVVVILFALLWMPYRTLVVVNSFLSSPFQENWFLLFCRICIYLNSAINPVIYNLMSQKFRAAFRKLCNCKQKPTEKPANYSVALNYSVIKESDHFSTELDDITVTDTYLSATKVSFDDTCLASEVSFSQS
In short: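 TRHR-expressing HEK293 cells loaded with calcium dye for 2 h at 37 C; compounds pre-incubated 5 min at room temperature before TRH challenge at 1 nM final. Intracellular calcium fluorescence read kinetically for 3 min; 15 concentrations in triplicate.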

[3] = target: Thyrotropin-releasing hormone receptor (Homo sapiens) (UniProt P34981); assay: qHTS assay to identify small molecule agonists of the thyrotropin-releasing hormone receptor (TRHR) signaling pathway (AID 1346891; calls by dose curve; note: series mostly up to about 58 µM)
In short: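 Agonist-mode calcium mobilisation screen: TRHR-transfected HEK293 cells cultured overnight (18 h), dye-loaded for 2 h at 37 °C, exposed to compounds, and monitored by fluorescence for 3 min.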

[4] = Human pregnane X receptor (PXR) small molecule agonists, qHTS cell viability counter screen (AID 1346977); note: nearly all actives have a fitted effect of over 50% in size
In short: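 Measures live-cell protease fluorescence (CellTiter-Fluor) in PXR-Luc HepG2 cells treated 24hr with compounds at 37C. Cells had 5hr to attach before pin transfer of DMSO solutions.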

[5] = Caspase-3/7 induction in HepG2 cells by small molecules, qHTS assay (AID 1346978); note: nearly all actives have a fitted effect of over 15% in size
In short: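 Wild-type HepG2 cells, 2,000/well, settled 5 hr at 37 C and 5% CO2, then compound-treated for 17 hr; caspase-3/7 activity read by luminescent Caspase-Glo 3/7 after 30 min at room temperature.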

[6] = Caspase-3/7 induction in CHO-K1 cells by small molecules, qHTS cell viability counter screen (AID 1346979); note: nearly all actives have a fitted effect of over 35% in size
In short: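 In the same wells as the caspase read, viability of compound-treated wild-type CHO-K1 cells was assessed using CellTiter-Fluor, added after 16hr at 37C and measured by fluorescence following 1hr further incubation.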

[7] = Caspase-3/7 induction in HepG2 cells by small molecules, qHTS cell viability counter screen (AID 1346981); note: series mostly up to about 92 µM; nearly all actives have a fitted effect of over 30% in size
In short: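 Wild-type HepG2 cells, 2,000/well, settled 5 hr at 37 C, 5% CO2 before compound addition. Viability read by CellTiter-Fluor fluorescence, reagent added after 16 hr compound exposure, then 1 hr at 37C, in the same wells as the caspase read.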

[8] = target: Nuclear receptor subfamily 1 group I member 2 (Homo sapiens) (UniProt O75469); assay: Human pregnane X receptor (PXR) small molecule agonists, qHTS assay (AID 1346982); note: nearly all actives have a fitted effect of over 35% in size
Chain of Nuclear receptor subfamily 1 group I member 2 (Homo sapiens) (O75469 whole entry, looked up): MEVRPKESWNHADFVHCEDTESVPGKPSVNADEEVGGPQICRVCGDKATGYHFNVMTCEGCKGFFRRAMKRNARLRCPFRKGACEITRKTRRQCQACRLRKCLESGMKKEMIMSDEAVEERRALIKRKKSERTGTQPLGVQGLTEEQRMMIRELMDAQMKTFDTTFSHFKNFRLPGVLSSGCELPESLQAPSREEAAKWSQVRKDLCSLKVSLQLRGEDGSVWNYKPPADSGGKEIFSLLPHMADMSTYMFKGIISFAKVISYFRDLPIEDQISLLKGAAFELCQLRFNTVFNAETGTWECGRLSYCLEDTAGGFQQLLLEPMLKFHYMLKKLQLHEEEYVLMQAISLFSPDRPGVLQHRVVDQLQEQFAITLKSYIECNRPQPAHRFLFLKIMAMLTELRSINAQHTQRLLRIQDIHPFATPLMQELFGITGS
In short: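 PXR-Luc HepG2 reporter cells (CYP3A4-driven luciferase) in 5% charcoal-stripped FBS medium, plated 5 h before compound addition, then treated 24 h at 37C. Luciferase read by ONE-Glo luminescence after 30 min at room temperature.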

[9] = target: Nuclear receptor subfamily 1 group I member 2 (Rattus norvegicus) (UniProt Q9R1A7); assay: Rat pregnane X receptor (rPXR) activation by small molecules, qHTS assay (AID 1346983); settings: rPXR luciferase reporter cells, One-Glo luminescence, 24 h; active compounds read high; note: nearly all actives have a fitted effect of over 20% in size
Chain of Nuclear receptor subfamily 1 group I member 2 (Rattus norvegicus) (Q9R1A7 whole entry, looked up): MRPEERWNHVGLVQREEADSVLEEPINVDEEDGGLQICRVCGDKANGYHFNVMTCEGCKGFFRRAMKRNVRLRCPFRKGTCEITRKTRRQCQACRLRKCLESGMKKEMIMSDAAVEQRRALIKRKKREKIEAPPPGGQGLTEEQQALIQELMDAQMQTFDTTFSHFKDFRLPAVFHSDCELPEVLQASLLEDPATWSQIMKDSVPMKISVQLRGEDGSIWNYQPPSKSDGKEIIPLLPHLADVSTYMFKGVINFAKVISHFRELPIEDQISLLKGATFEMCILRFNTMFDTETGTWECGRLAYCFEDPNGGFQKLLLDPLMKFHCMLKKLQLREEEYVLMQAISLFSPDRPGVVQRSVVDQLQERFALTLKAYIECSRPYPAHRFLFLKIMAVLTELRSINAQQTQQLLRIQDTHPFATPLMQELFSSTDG
In short: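 Cell-based rPXR activation assay: rPXR cells, 2,000 per well, rested 5hr at 37 C, then exposed to compounds in DMSO for 24 hr at 37 C. Luciferase activity read by One-Glo luminescence after 30 min at room temperature.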

[10] = target: Nuclear receptor subfamily 1 group I member 2 (Homo sapiens) (UniProt O75469); assay: CYP3A4 induction through human pregnane X receptor (PXR) by small molecules, qHTS assay (AID 1346984); note: nearly all actives have a fitted effect of over 40% in size
In short: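 DPX-2 HepG2 cells carrying a PXR response element and CYP3A4-promoter luciferase construct, treated with compounds 24 hr at 37C. Then P450-Glo CYP3A4 Luciferin-IPA substrate (3uM final) for 3 hr at 37C, One-Glo added, luminescence read.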

[11] = target: Nuclear receptor subfamily 1 group I member 2 (Homo sapiens) (UniProt O75469); assay: Human pregnane X receptor (PXR) activation by small molecules, qHTS assay (AID 1346985); note: nearly all actives have a fitted effect of over 40% in size
In short: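 DPX-2 cells (HepG2 co-transfected with a PXR response element and a CYP3A4-promoter luciferase construct) were seeded at 2,000 per well, rested 5 hr at 37C, then exposed to DMSO-dissolved compounds for 24 hr. Activation was read as luciferase luminescence.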

[12] = target: Cytochrome P450 2C19 (Homo sapiens) (UniProt P33261); assay: Cytochrome P450 Family 2 Subfamily C Member 19 (CYP2C19) small molecule antagonists: luciferase reporter qHTS assay (AID 1671197); note: nearly all actives have a fitted effect of over 65% in size; note: potency is the fitted concentration of half-maximal effect
Chain of Cytochrome P450 2C19 (Homo sapiens) (P33261 whole entry, looked up): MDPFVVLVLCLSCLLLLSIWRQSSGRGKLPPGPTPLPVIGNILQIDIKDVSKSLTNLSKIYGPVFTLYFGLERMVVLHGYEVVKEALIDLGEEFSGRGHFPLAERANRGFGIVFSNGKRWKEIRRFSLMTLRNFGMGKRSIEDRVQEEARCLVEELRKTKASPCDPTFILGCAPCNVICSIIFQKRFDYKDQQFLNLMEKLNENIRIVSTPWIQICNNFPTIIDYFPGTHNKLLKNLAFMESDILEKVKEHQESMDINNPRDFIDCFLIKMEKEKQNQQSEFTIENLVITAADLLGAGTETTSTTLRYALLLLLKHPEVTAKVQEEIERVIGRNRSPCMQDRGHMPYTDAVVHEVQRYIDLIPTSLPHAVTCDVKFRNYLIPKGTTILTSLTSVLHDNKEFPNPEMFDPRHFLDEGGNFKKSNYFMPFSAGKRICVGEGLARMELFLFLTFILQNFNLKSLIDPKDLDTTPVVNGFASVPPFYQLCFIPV
In short: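 Inhibition of CYP2C19 was scored from loss of luminescence in a P450-Glo proluciferin substrate assay, NADPH-started and run 1 h at 37C, with ketoconazole as positive control.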

[13] = target: Cytochrome P450 2C9 (Homo sapiens) (UniProt P11712); assay: Cytochrome P450 Family 2 Subfamily C Member 9 (CYP2C9) small molecule antagonists: luciferase reporter qHTS assay (AID 1671198); note: series mostly up to about 120 µM; nearly all actives have a fitted effect of over 50% in size
Chain of Cytochrome P450 2C9 (Homo sapiens) (P11712 whole entry, looked up): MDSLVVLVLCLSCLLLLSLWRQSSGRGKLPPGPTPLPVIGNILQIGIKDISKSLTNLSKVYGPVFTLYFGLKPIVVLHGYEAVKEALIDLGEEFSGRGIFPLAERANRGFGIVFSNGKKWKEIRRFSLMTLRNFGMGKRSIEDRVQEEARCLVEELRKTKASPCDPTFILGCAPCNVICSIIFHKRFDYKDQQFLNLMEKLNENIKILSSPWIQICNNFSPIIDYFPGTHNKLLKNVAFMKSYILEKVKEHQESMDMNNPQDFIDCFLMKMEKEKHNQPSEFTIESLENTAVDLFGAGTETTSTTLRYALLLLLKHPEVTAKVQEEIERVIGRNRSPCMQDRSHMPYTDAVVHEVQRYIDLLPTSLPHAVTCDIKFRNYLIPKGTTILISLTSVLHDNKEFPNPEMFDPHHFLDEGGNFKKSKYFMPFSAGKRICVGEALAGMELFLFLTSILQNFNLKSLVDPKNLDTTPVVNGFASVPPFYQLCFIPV
In short: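 P450-Glo proluciferin substrate with CYP2C9 enzyme; 10 min RT preincubation, then NADPH regeneration 1 h at 37C; luciferin detection reagent 20 min RT, luminescence in relative luminescence units.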

[14] = target: Cytochrome P450 1A2 (Homo sapiens) (UniProt P05177); assay: Cytochrome P450 Family 1 Subfamily A Member 2 (CYP1A2) small molecule antagonists: luciferase reporter qHTS assay (AID 1671199); note: nearly all actives have a fitted effect of over 50% in size; note: potency is the fitted concentration of half-maximal effect
Chain of Cytochrome P450 1A2 (Homo sapiens) (P05177 whole entry, looked up): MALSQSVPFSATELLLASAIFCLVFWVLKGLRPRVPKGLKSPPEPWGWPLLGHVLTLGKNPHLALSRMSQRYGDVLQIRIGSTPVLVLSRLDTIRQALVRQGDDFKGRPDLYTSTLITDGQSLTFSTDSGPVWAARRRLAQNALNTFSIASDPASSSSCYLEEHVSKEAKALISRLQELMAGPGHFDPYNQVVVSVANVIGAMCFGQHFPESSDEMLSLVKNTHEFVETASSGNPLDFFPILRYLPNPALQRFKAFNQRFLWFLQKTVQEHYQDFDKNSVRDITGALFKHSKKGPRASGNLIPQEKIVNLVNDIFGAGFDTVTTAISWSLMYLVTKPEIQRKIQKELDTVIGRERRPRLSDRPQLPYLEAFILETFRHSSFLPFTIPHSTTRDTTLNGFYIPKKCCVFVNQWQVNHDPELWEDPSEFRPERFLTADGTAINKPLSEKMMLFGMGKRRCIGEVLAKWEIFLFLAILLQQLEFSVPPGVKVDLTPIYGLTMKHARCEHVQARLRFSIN
In short: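 P450-Glo CYP1A2 enzyme–proluciferin substrate mix with compound 10 min at room temperature, then NADPH regeneration 1 h at room temperature. Luciferin detection reagent added, luminescence read after 20 min; furafylline positive control.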

[15] = target: Voltage-gated inwardly rectifying potassium channel KCNH2 (Homo sapiens) (UniProt Q12809); assay: Human Ether-a-go-go-Related Gene (hERG) channel small molecule antagonists: fluorescence cell-based qHTS assay (AID 1671200);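 note: hERG-expressing U2OS cells given a thallium stimulus after FluxOR II dye loading; series mostly up to about 77 µM; nearly all actives have a fitted effect of over 50% in size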
Chain of Voltage-gated inwardly rectifying potassium channel KCNH2 (Homo sapiens) (Q12809 whole entry, looked up): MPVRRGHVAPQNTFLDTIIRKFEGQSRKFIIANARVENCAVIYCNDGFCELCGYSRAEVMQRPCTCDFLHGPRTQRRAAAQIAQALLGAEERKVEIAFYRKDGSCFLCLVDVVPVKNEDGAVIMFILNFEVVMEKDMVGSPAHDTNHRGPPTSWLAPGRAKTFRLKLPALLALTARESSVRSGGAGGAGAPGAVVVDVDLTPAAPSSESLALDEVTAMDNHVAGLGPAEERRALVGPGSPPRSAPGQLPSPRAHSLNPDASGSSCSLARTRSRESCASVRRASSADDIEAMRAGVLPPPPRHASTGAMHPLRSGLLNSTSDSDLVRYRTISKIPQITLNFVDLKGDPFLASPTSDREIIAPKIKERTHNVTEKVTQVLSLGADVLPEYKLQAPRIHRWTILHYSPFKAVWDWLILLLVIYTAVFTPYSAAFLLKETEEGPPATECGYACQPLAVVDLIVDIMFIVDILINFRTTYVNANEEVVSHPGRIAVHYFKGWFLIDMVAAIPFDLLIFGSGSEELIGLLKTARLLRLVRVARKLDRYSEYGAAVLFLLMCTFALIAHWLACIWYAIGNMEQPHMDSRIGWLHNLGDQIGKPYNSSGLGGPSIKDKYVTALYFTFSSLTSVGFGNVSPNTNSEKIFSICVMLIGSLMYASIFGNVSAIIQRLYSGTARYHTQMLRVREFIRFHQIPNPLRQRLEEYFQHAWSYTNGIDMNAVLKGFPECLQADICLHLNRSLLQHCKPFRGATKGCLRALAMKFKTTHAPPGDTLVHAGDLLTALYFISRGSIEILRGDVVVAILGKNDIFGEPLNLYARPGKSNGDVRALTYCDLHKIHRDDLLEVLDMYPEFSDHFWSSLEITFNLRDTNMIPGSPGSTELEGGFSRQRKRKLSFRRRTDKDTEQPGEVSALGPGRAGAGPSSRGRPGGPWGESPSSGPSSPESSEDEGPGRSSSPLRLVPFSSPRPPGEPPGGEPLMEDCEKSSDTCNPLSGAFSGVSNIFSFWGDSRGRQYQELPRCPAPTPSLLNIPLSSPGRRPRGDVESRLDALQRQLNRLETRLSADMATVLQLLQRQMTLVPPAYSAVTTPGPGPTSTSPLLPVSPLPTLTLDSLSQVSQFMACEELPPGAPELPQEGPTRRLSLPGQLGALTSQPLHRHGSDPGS
In short: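 Quantitative HTS in hERG-U2OS cells: thallium entry through the channel reports activity, read as continuous 480/540 nm fluorescence over 2 min after stimulus addition.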

[16] = target: Cytochrome P450 3A4 (Homo sapiens) (UniProt P08684); assay: Cytochrome P450 Family 3 Subfamily A Member 4 (CYP3A4) small molecule antagonists: luciferase reporter qHTS assay (AID 1671201)
Chain of Cytochrome P450 3A4 (Homo sapiens) (P08684 whole entry, looked up): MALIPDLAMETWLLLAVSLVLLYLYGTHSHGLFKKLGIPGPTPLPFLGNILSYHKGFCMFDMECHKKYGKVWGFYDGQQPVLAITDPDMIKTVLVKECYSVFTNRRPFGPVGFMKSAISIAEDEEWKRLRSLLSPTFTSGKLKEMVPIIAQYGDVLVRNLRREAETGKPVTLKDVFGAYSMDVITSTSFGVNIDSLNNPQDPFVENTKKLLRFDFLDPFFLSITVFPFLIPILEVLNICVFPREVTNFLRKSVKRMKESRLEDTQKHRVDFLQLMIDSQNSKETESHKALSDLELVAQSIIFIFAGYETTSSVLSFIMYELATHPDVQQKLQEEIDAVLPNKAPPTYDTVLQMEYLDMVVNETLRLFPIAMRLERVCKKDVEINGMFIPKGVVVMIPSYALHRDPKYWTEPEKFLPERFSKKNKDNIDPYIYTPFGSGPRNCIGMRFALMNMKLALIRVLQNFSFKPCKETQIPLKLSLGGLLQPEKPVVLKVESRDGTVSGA
In short: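 Inhibition of CYP3A4 is measured as loss of light: the enzyme converts a proluciferin substrate to luciferin, detected luminescently. Reaction ran 1 h at room temperature with NADPH regeneration after a 10 min compound preincubation.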

[17] = Caspase-3/7 induction in CHO-K1 cells by small molecules, qHTS assay (AID 1346980); note: nearly all actives have a fitted effect of over 15% in size
In short: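 Wild-type CHO-K1 cells exposed to compounds for 17hr at 37 C, 5% CO2. Caspase-3/7 activity then measured by Caspase-Glo 3/7 luminescence after 30min at room temperature.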

[18] = target: Cytochrome P450 2D6 (Homo sapiens) (UniProt P10635); assay: Cytochrome P450 Family 2 Subfamily D Member 6 (CYP2D6) small molecule antagonists: luciferase reporter qHTS assay (AID 1671196); note: nearly all actives have a fitted effect of over 50% in size; note: potency is the fitted concentration of half-maximal effect
Chain of Cytochrome P450 2D6 (Homo sapiens) (P10635 whole entry, looked up): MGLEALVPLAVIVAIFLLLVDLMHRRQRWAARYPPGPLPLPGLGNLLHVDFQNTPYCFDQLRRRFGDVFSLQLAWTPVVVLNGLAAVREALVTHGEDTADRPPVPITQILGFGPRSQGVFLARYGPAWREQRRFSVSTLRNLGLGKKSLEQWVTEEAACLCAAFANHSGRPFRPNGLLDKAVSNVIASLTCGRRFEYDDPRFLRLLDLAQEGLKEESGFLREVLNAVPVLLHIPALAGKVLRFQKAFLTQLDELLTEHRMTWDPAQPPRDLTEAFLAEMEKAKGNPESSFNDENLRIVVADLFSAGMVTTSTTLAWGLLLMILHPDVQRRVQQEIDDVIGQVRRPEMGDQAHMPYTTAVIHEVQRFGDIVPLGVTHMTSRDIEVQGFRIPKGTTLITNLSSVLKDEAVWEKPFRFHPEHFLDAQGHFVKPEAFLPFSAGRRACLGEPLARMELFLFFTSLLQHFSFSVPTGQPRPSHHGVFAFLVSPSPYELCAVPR
In short: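 Cell-free P450-Glo system: CYP2D6 with proluciferin substrate was pre-incubated with compound for 10 min, then reacted with NADPH regeneration for 1 h at room temperature. Luciferin product was detected after 20 min, and data were reported as relative luminescence units.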
% is set by controls: 0 for no effect and ±100 for the full control effect.

CC(C)Cn1cnc2c1c(=O)n(C)c(=O)n2C
inactive: outcome [1] | outcome [2] | outcome [3] | outcome [4] | outcome [5] | Potency [6] | outcome [7] | Potency [8] | max activation [9] 0.329% | Potency [10] | Potency [11] | Potency [12] | Potency [13] | Potency [15] | Potency [16]
active: Potency [14] 15.5 µM

C#CCN[C@@H]1CCc2ccccc21
inactive: outcome [1] | outcome [2] | outcome [3] | outcome [4] | Potency [6] | outcome [17] | outcome [7] | Potency [8] | max activation [9] -3.04% | Potency [10] | Potency [11] | Potency [12] | Potency [13] | Potency [15] | Potency [16]
active: Potency [18] 27.5 µM | Potency [14] 5.12 µM

CCCCCCCCCCCCCBr
inactive: outcome [1] | outcome [2] | outcome [3] | outcome [4] | outcome [5] | Potency [6] | outcome [7] | Potency [8] | Potency [18] | Potency [13] | Potency [15] | Potency [16]
active: Potency [12] 70.8 µM | Potency [14] 22.4 µM

CC1=C(C(=O)O)N2C(=O)[C@@H](NC(=O)[C@H](N)c3ccccc3)[C@H]2SC1
inactive: outcome [1] | outcome [2] | outcome [3] | outcome [4] | Potency [6] | outcome [17] | outcome [7] | Potency [8] | max activation [9] -2.36% | Potency [11]

CC(=O)c1cc(C)oc1C
inactive: outcome [1] | outcome [2] | outcome [3] | outcome [4] | outcome [5] | Potency [6] | outcome [7] | Potency [8] | Potency [13] | Potency [14] | Potency [15] | Potency [16]
active: Potency [12] 32.9 µM

CC1=C(O)C(=O)C(C)O1 (centres undefined)
active: Potency [14] 28.9 µM
inactive: outcome [1] | outcome [2] | outcome [3] | outcome [4] | outcome [5] | Potency [6] | outcome [7] | Potency [8] | Potency [18] | Potency [13] | Potency [15] | Potency [16]

CC1(C)O[C@H]2CC(=O)OC[C@]23[C@H]2CC[C@@]4(C)[C@H](c5ccoc5)OC(=O)[C@H]5O[C@]54[C@]2(C)C(=O)C[C@@H]13
inactive: outcome [1] | outcome [2] | outcome [3] | outcome [4] | outcome [5] | Potency [6] | outcome [7] | Potency [8] | max activation [9] 5.81% | Potency [10] | Potency [11] | Potency [18] | Potency [12] | Potency [13] | Potency [14] | Potency [15]

CCCCCCC1(C)CCC(=O)O1 (centres undefined)
inactive: outcome [1] | outcome [2] | outcome [3] | outcome [4] | outcome [5] | Potency [6] | outcome [7] | Potency [8] | Potency [18] | Potency [12] | Potency [13] | Potency [15] | Potency [16]

CC(=O)C1C(=O)C=C(C)OC1=O (centres undefined)
inactive: outcome [1] | outcome [2] | outcome [3] | outcome [4] | outcome [5] | Potency [6] | outcome [7] | Potency [8] | Potency [12] | Potency [14] | Potency [15] | Potency [16]
